Source: PubChem BioAssay AID1852 (Sanford-Burnham Center for Chemical Genomics, 2009)
Hit rate of the full screen: of about 2,500 compounds, about 1,100 (44%) were called active.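 The calls were made as follows: active = inhibition above 50% at 4 µM in the single-point screen; inactive = inhibition of 50% or less.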 The set was probably picked from earlier hits. Some of the results follow.

Assay: blockers of TNF-a NF-kB luciferase induction – cell-based, HEK293T NF-kB-Luc, luminescence, selectivity assay for NOD1/NOD2 signaling inhibitor project, primary screen (AID 1852)
Conditions: TNF-a induced, 14 h, at 4 µM, stronger effect = higher value

| Compound | inhibition |
| --- | --- |
| Cc1cc(/C=N/Nc2ncnc(N)c2[N+](=O)[O-])c(C)n1-c1ccccc1 | 3.7% (inactive) |
| Cc1nc(C)c(-c2ccc(SCC(=O)Nc3cccc(Cl)c3)nn2)s1 | 35% (inactive) |
| O=C(NCC1CCN(Cc2ccc(Cl)cc2)CC1)C1CCCN(c2ncnc3c2nc2n3CCCCC2)C1 (centres undefined) | 57.9% (active) |
| O=C(NCCc1ccccc1)c1ccc2c(c1)OCCCO2 | 100% (active) |
| CCN(CC)C(=O)c1oc2ccc(S(=O)(=O)N3CC(C)CC(C)C3)cc2c1C (centres undefined) | 31.2% (inactive) |
| CCN1CCN(Cc2ccc(NC(=O)c3ccc(C)c(/C=C/c4cnc(Nc5cc(N6CCNCC6)nc(C)n5)cn4)c3)cc2C(F)(F)F)CC1 | -16% (inactive) |
| Cn1ncc([N+](=O)[O-])c1C(=O)Nc1cccc(Cl)c1 | 92.6% (active) |
| CCCNc1c(NS(=O)(=O)c2ccc3c(c2)CCCC3)c(=O)oc2ccccc12 | -3.6% (inactive) |
| C=CCn1c(O)c(N=NC(=S)Nc2ccccc2F)c2ccccc21 | 100% (active) |
| CCOC(=O)C1=C(Cc2ccc(C)cc2)C(=O)c2ccccc2C1=O | 61.3% (active) |
| COc1ccc(NS(=O)(=O)c2ccc(N/N=C(\C)c3ccncc3)c([N+](=O)[O-])c2)cc1 | 51.9% (active) |
| COc1ccc(-c2cc(=O)oc3c(C)c(OC(=O)c4cccs4)ccc23)cc1 | 63.9% (active) |
| CCOC(=O)C(=Cc1ccc(-n2cncn2)cc1)C(=O)OCC | 27% (inactive) |
| CC(=C/c1ccccc1)/C=N/n1c(-c2ccncc2)n[nH]c1=S | 94.4% (active) |
| COC(=O)/C=C\C(=O)Nc1cccc([N+](=O)[O-])c1 | 28.4% (inactive) |
| CCc1cccc(C)c1NS(=O)(=O)c1cccs1 | -2.7% (inactive) |
| O=C1C=C(Nc2ccccc2O)c2ccccc2C1=O | 38.6% (inactive) |
| COc1cc(F)ccc1CN1CCC(C(=O)Nc2ccc(Oc3ccccc3)nc2)CC1 | 57% (active) |
| Cc1cc(-c2ccc(C)c(S(=O)(=O)N3CCN(c4ccc(F)cc4)CC3)c2)on1 | 41% (inactive) |
| O=C(CN1C(=O)c2ccccc2S1(=O)=O)c1ccc(F)cc1 | 29.1% (inactive) |
| O=S1(=O)C=C(Sc2nc3ccccc3s2)c2ccccc21 | 82.7% (active) |
| Cc1ccc(Cc2cnc(N3C(=N)SC(C)C3=O)s2)cc1 (centres undefined) | 103% (active) |
| COc1ccc2nc(N3CCCCC3)c(/C=C3\SC(=S)NC3=O)cc2c1 | 43.6% (inactive) |
| Cc1ccc(C)c(-n2[nH]c3c4c(ccc3c2=O)C(=O)c2ccccc2C4=O)c1 | 58.4% (active) |
